Inconclusive results are not listed. The source made the active and inactive calls. How the source made its calls: active means hit-call score of the fitted dose curve at least 0.9, where 1 is the maximum; inconclusive means response in the unintended direction; inactive means score below 0.9.

We go through seven compounds from PubChem BioAssay AID2284345 (EPA ToxCast).

The test has as its system zebrafish Glucocorticoid Receptor (GR), gene 553740. Briefly: ATG_zfGR_EcoTox2: Attagene TRANS-FACTORIAL EcoTox-2 HepG2 Assay for zebrafish Glucocorticoid Receptor (GR). Here is the method: ATG_EcoTox2 is a cell-based, multiplexed assay created by modifying the existing Attagene TRANS-FACTORIAL system to include a panel of nuclear receptors from some or all the following species: human (Homo sapiens), african clawed frog (Xenopus laevis), rainbow trout (Oncorhynchus mykiss), japanese medaka (Oryzias latipes), and zebrafish (Danio rerio). The ECOTOX2-FACTORIAL format uses HepG2, a human liver cell line, with measurements taken at 24 hours after chemical dosing in a 24-well plate. ATG_zfGR_EcoTox2 is one of 29 assay components calculated in the ATG_EcoTox2 assay. It is designed to make measurements of mRNA induction, a form of inducible reporter, as detected with fluorescence intensity signals by Reverse transcription polymerase chain reaction (RT-PCR) and Capillary electrophoresis technology.The assay endpoint ATG_zfGR_EcoTox2 was analyzed in the positive analysis fitting direction relative to DMSO as the negative control and baseline of activity. Using a type of inducible reporter, measures of mRNA for gain-of-signal activity can be used to understand the reporter gene at the transcription factor-level as they relate to the gene for glucocorticoid receptor. Furthermore, this assay endpoint can be referred to as a primary readout, because this assay has produced multiple assay endpoints where this one serves a reporter gene function. To generalize the intended target to other relatable targets, this assay endpoint is annotated to the nuclear receptor intended target family, where the subfamily is steroidal.
Human liver HepG2 cells are transiently transfected with multiple reporter transcription units (MRTUs) in 6-well plates using FuGene 6 reagent (Roche; 3 ml FuGene/1 mg DNA). The MRTU constructs are regulated by a cis-regulating element (promoter). Each RTU expresses a GAL4-UAS that regulates the transcription of a nearby target reporter gene sequence. A major difference between the CIS and TRANS system is that in CIS activities of endogenous TFs are measured, whereas the TRANS assay evaluates changes in activities of exogenous, chimeric NR-Gal4 proteins. […] At the end of 24 hour incubation, total RNA was isolated using TriZol reagent (Invitrogen). The isolated RNA is then reverse-transcribed using oligo(dT) primer and Mo-MLV reverse transcriptase (Invitrogen) with DNAse I (Ambion) treatment for 30 min. The one-tenth of the produced cDNA was amplified by PCR using Taq DNA polymerase (Invitrogen) and two reporter sequence-specific primers. The PCR products were fluorescently labeled by primer extension with 6-arboxyfluorescein (6-FAM) 5'-labeled reporter sequence-specific primer (2 min at 95 C, 20 s at 68 C and 10 min at 72 C) and these products were digested with 5U of HpaI (New England Biolabs) for 2h at 37 C. The fragments were purified using Qiaquick PCR columns (Qiagen), analyzed on an ABI 3130xL genetic analyzer (Applied Biosystems) with peak positions identified by using a set of X-rhodamine (ROX)-labeled MapMarker1000 molecular weight standards (BioVentures). The raw capillary electrophoresis data was processed using Attagraph software (Attagene).
In the case of `CC(C)OC(=O)C(C)(C)Oc1ccc(C(=O)c2ccc(Cl)cc2)cc1`, the compound was called inactive.

`CC(C)(Oc1ccc(Cl)cc1)C(=O)O`: the outcome was inactive.

For the compound `Cc1c(C)c2c(c(C)c1O)CCC(C)(COc1ccc(CC3SC(=O)NC3=O)cc1)O2` (configuration not stated), the compound was classed as inactive.

For the compound `Cc1ccc(C)c(OCCCC(C)(C)C(=O)O)c1`, the call was inactive.

As to `C[C@]12C=CC(=O)C=C1CC[C@@H]1[C@@H]2C(=O)C[C@@]2(C)[C@H]1CC[C@]2(O)C(=O)CO`, the result was inactive.

As for `CN(CCOc1ccc(CC2SC(=O)NC2=O)cc1)c1ccccn1` (configuration not stated), the call was inactive.

For orientation: AC50 means the midpoint of the concentration-response curve, whichever way the signal moves. As to `C[C@@H]1C[C@H]2[C@@H]3CCC4=CC(=O)C=C[C@]4(C)[C@@]3(F)[C@@H](O)C[C@]2(C)[C@@]1(O)C(=O)COP(=O)(O)O`, the AC50 is 4.57 nM (active).
